Reference: ChEMBL document CHEMBL3988442, “University of Dundee, Small-Polar-MMV Screening Library” (2021)
In all, about 85,000 compounds went through this assay and about 440 (0.52%) showed an effect of 50% or more. The sample holds strong results, similar compounds and a random draw of the others, so the mix is not that of the screen.

Test: In vitro enzyme assay to detect hydrolysis of chlorophenol red-beta-D-[…] directly proportional to the number of Toxoplasma stably expressing beta-galactosidase
Type: functional, organism-based, Toxoplasma gondii
Design: scale not given: in the data most compounds retested in dose-response had high values

Row | SMILES | Percent Effect (50 µM) [%] | Percent Effect (10 µM) [%]
1 | CNc1ncc2c(n1)CN(C1CCCC1)C2=O |  | 52.32
2 | CCCNCc1ccc(OCc2ccc3c(c2)OCCO3)cc1.Cl |  | 26.87
3 | O=C(NCCNc1ncccn1)C1CC(=O)N(Cc2ccco2)C1 (centres undefined) |  | 18.03
4 | Cn1cnc2c1CCN(Cc1cccc(C(N)=O)c1)C2 |  | 1.729
5 | O=C(O)C(F)(F)F.O=C([C@@H]1CCO[C@@H]2CCN(CC3CCOCC3)C[C@H]21)N1CCCO1 |  | -19.56
6 | CCn1c(SCC(=O)O)nnc1C(C)NC(=O)c1ccc(Cl)cc1 (centres undefined) |  | 60.13
7 | CCNC(=O)C1CN(C(=O)C(O)c2ccc(Br)cc2)C1 (centres undefined) | -1.346 | 
8 | Cc1cnc(N)nc1NCC(O)CN1CCCCC1 (centres undefined) | 10.92 | 
9 | CN1CCN(C)C2(CCN(C(=O)C(C)(C)O)CC2)C1 | 7.866 | 
10 | CC(=O)c1cccc(NS(=O)(=O)c2cc(C)c(C(=O)O)s2)c1 |  | -0.4058
11 | Cc1nn(C)c2c(N3CCN(C)CC3)nc(C3CC3)nc12 |  | 7.951
12 | CC(NC(=O)c1ccc(Cl)cc1)c1nnc(SCC(=O)O)n1C (centres undefined) |  | 78.32
13 | CC(C)c1nnsc1CNC(=O)CCc1csc(N)n1 | -4.031 | 
14 | CC(C)CC1NCCCNC1=O (centres undefined) | 0.1576 | 
15 | Cc1cc(F)ccc1S(=O)(=O)N1C[C@H](C2CC2)[C@@H](N)C1 | 8.476 | 
16 | CN(C)C(=O)c1cc(-c2ccncc2)[nH]n1 |  | -7.126
17 | NC(=O)CCSc1nc2ncccn2n1 | -6.184 | 
18 | COCC(C)S(=O)(=O)N1CCCCC1 (centres undefined) | 6.357 | 
19 | N[C@@H]1CCO[C@H]1c1ccnn1-c1ccccc1 | -18.85 | 
20 | COc1c(N)c(C)nn1C | 95.49 | 
21 | CNCCCNS(=O)(=O)c1ccc(Br)c(C(C)=O)c1 | 7.594 | 
22 | CCC(=O)N1CCN(c2ncnc3c(C)nn(C)c23)CC1 |  | 7.071

Row | SMILES | Percent Effect (50 µM) [%] | Percent Effect (10 µM) [%]
23 | Cc1cc(C)n(C2=NC(NCCC(C)C)c3c(sc4c3CCCC4)N2)n1 (centres undefined) |  | -32.33
24 | CCC1=NC(SCC(=O)c2ccc(Cl)cc2)c2cc(CC)sc2N1 (centres undefined) |  | 23.77
25 | CC(C)COCC1CCNCC1 | 3.232 | 
26 | NCCNc1nc2ccccc2s1 | 19.92 | 
27 | CC(C)NC(=O)C1CN(C(=O)Cc2ccccc2)CC12CCOCC2 (centres undefined) |  | 0.09588
28 | O=C(c1cnccn1)N1CCc2ncc(CN3CCOCC3)n2CC1 |  | -7.352
29 | CC1CCN(CCNC(=O)Nc2ncnn2C)CC1 | 93.89 | 
30 | COC[C@@H]1CCC[C@@]12CN(Cc1ccc(C)s1)CCO2.O=C(O)C(F)(F)F |  | 74.98
31 | O=C(NCc1ccc2c(c1)OCO2)N1CCCCC1 | -4.35 | 
32 | Cc1cccc(NS(=O)(=O)c2cc(C(=O)O)oc2C)c1 |  | -16.73
33 | CCCc1nc(C(=O)NCCc2cccnc2)cs1 | -0.1814 | 
34 | O=C(NCc1c[nH]nn1)C1(Cc2ccccc2)CCC1 | -1.868 | 
35 | CC(CNC(=O)c1cccc(OC(F)F)c1)N(C)C (centres undefined) | -0.9989 | 
36 | CC(C)C(=O)Nc1cccc(CN)c1 | -3.402 | 
37 | CC(C)c1ccn(C)n1 | 1.261 | 
38 | COc1ccc(Cl)cc1CNCCSc1nnnn1C | -8.775 | 
39 | CNCC1CCN(C(=O)Nc2ccccc2)CC1 | -5.234 | 
40 | COCCN1CCC(c2ccn[nH]2)CC1 | -6.586 | 
41 | COc1ccc(NCC(=O)N2CCNC(=O)C2)c(C)c1 | 52.04 | 
42 | CC(=O)Nc1ncc(S(=O)(=O)Nc2ccc3c(c2)OCCO3)s1 |  | 68.62
43 | CCC(=O)N(c1ccc(Cl)cc1)C1C=CS(=O)(=O)C1 (centres undefined) | -0.8656 | 
44 | CCCn1ncc(-c2ccnc(NC3CCSC3)n2)c1C (centres undefined) |  | 16.2
